# Reference: paper PMC11062922 (Nature Chemical Biology, 2023)
# Where two headings read alike, the source gives them in different places.
# Columns and labels:
# Set-up in all cases: species or system human, MV4-11 + K-562 + COLO205 + SK-N-BE2 + OVCAR-8
# [1] = test system: CDC42; conditions: read-out: apparent Kd; compound concentrations: 100 nM and 1000 nM (sheet 'Samples'), CATDS: 0.112066673449154; n = 1
# [2] = test system: CSNK1A1; conditions: read-out: apparent Kd; compound concentrations: 100 nM and 1000 nM (sheet 'Samples'), CATDS: 0.11767767323313399; n = 1
# [3] = test system: CSNK1D; conditions: read-out: apparent Kd; compound concentrations: 100 nM and 1000 nM (sheet 'Samples'), CATDS: 0.430543569866988; n = 1
# [4] = test system: CSNK1E; conditions: read-out: apparent Kd; compound concentrations: 100 nM and 1000 nM (sheet 'Samples'), CATDS: 0.24847771886196199; n = 1
# [5] = test system: FLT3; conditions: read-out: apparent Kd; compound concentrations: 100 nM and 1000 nM (sheet 'Samples'), CATDS: 0.12792168712312599; n = 1
# [6] = test system: GAK; conditions: read-out: apparent Kd; compound concentrations: 100 nM and 1000 nM (sheet 'Samples'), CATDS: 0.12375475758879401; n = 1
# [7] = test system: RIOK2; conditions: read-out: apparent Kd; compound concentrations: 100 nM and 1000 nM (sheet 'Samples'), CATDS: 0.107134967231821; n = 1
# [8] = test system: CDK16; conditions: read-out: apparent Kd, n = 1
# [9] = test system: T1, DJA1; conditions: read-out: apparent Kd; compound concentrations: 100 nM and 1000 nM (sheet 'Samples'), CATDS: 0.17087221308304101; n = 1
# T1 construct: gene DNAJA1
# [10] = test system: GSK3A; conditions: read-out: apparent Kd; compound concentrations: 100 nM and 1000 nM (sheet 'Samples'), CATDS: 0.21400406250920001; n = 1
# [11] = test system: GSK3B; conditions: read-out: apparent Kd; compound concentrations: 100 nM and 1000 nM (sheet 'Samples'), CATDS: 0.248828524546996; n = 1
# [12] = test system: NQO2; conditions: read-out: apparent Kd; compound concentrations: 100 nM and 1000 nM (sheet 'Samples'), CATDS: 0.16613061012500299; n = 1
# [13] = test system: PDXK; conditions: read-out: apparent Kd; compound concentrations: 100 nM and 1000 nM (sheet 'Samples'), CATDS: 0.14245217988019501; n = 1
# [14] = test system: CDK2; conditions: read-out: apparent Kd; compound concentrations:100 nM and 1000 nM (sheet 'Samples'); n = 1
# [15] = test system: CDKL5; conditions: read-out: apparent Kd; compound concentrations:100 nM and 1000 nM (sheet 'Samples'); n = 1
# [16] = test system: CLK4; conditions: read-out: apparent Kd; compound concentrations:100 nM and 1000 nM (sheet 'Samples'); n = 1
# [17] = test system: CSNK2A1;CSNK2A3; conditions: read-out: apparent Kd; compound concentrations:100 nM and 1000 nM (sheet 'Samples'); n = 1
# [18] = test system: CSNK2A2; conditions: read-out: apparent Kd; compound concentrations:100 nM and 1000 nM (sheet 'Samples'); n = 1
# [19] = test system: TGFBR2; conditions: read-out: apparent Kd; compound concentrations:100 nM and 1000 nM (sheet 'Samples'); n = 1
# [20] = test system: CDK10; conditions: read-out: apparent Kd; compound concentrations:100 nM and 1000 nM (sheet 'Samples'); n = 1
# [21] = test system: CDK17; conditions: read-out: apparent Kd; compound concentrations:100 nM and 1000 nM (sheet 'Samples'); n = 1
# [22] = test system: CDK1; conditions: read-out: apparent Kd; compound concentrations:100 nM and 1000 nM (sheet 'Samples'); n = 1
# [23] = test system: CDK4; conditions: read-out: apparent Kd; compound concentrations:100 nM and 1000 nM (sheet 'Samples'); n = 1
# [24] = test system: CDK5; conditions: read-out: apparent Kd; compound concentrations:100 nM and 1000 nM (sheet 'Samples'); n = 1
# [25] = test system: CDK6; conditions: read-out: apparent Kd; compound concentrations:100 nM and 1000 nM (sheet 'Samples'); n = 1
# [26] = test system: CDK7; conditions: read-out: apparent Kd; compound concentrations:100 nM and 1000 nM (sheet 'Samples'); n = 1
# [27] = test system: CDK9; conditions: read-out: apparent Kd; compound concentrations:100 nM and 1000 nM (sheet 'Samples'); n = 1
# [28] = test system: ICK; conditions: read-out: apparent Kd; compound concentrations:100 nM and 1000 nM (sheet 'Samples'); n = 1
# [29] = test system: SLK; conditions: read-out: apparent Kd; compound concentrations:100 nM and 1000 nM (sheet 'Samples'); n = 1
# [30] = test system: NNT; conditions: read-out: apparent Kd; compound concentrations:100 nM and 1000 nM (sheet 'Samples'); n = 1
# [31] = compound concentrations:100 nM and 1000 nM (sheet 'Samples')
compound,measurement,setting,value
CCc1nn2ncccc2c1-c1ccnc(NC2CC2)n1 [GW683768X],potency estimated from few doses,[1],1390 nM
same,potency estimated from few doses,[2],1200 nM
same,potency estimated from few doses,[3],95.2 nM
same,potency estimated from few doses,[4],230 nM
same,potency estimated from few doses,[5],948 nM
same,potency estimated from few doses,[6],1040 nM
same,potency estimated from few doses,[7],1610 nM
Cn1cc(C2=C(c3cccc(Br)c3)C(=O)NC2=O)c2ccccc21 [RO0317625-000],potency estimated from few doses,"[8]; compound concentrations: 100 nM and 1000 nM (sheet 'Samples'), CATDS: 0.11881037811930099",2310 nM
same,potency estimated from few doses,[9],881 nM
same,potency estimated from few doses,[10],574 nM
same,potency estimated from few doses,[11],447 nM
same,potency estimated from few doses,[12],935 nM
same,potency estimated from few doses,[13],1340 nM
CC(C)COC(=O)c1ccc2c(c1)/C(=C/Nc1ccc(S(N)(=O)=O)cc1)C(=O)N2 [GW416981X],potency estimated from few doses,[8]; [31],964 nM
same,potency estimated from few doses,[14],587 nM
same,potency estimated from few doses,[15],1290 nM
same,potency estimated from few doses,[16],1480 nM
same,potency estimated from few doses,[17],477 nM
same,potency estimated from few doses,[18],246 nM
same,potency estimated from few doses,[19],1860 nM
COc1ccc(F)cc1C(=O)c1cnc(NC2CCN(S(C)(=O)=O)CC2)nc1N [RO4517872-000],potency estimated from few doses,[20],915 nM
same,potency estimated from few doses,[8]; [31],74.1 nM
same,potency estimated from few doses,[21],75.1 nM
same,potency estimated from few doses,[22],402 nM
same,potency estimated from few doses,[14],62.7 nM
same,potency estimated from few doses,[23],1200 nM
same,potency estimated from few doses,[24],221 nM
same,potency estimated from few doses,[25],1680 nM
same,potency estimated from few doses,[26],1460 nM
same,potency estimated from few doses,[27],246 nM
same,potency estimated from few doses,[28],347 nM
same,potency estimated from few doses,[29],1280 nM
CS(=O)(=O)N1CCC(Nc2ncc(C(=O)c3c(F)cccc3F)c(N)n2)CC1 [RO4930481-000],potency estimated from few doses,[8]; [31],1350 nM
same,potency estimated from few doses,[21],1470 nM
same,potency estimated from few doses,[14],1000 nM
same,potency estimated from few doses,[25],1750 nM
same,potency estimated from few doses,[28],1260 nM
same,potency estimated from few doses,[30],1110 nM
